Screening results deposited in PubChem BioAssay by National Center for Advancing Translational Sciences (NCATS).
HCMV antiviral = qHTS Assay for inhibitors of the human cytomegalovirus (HCMV); HFF cells, HCMV-luciferase reporter, 72 h; active compounds read low; activity change, negative = inhibition, % at 57.5 µM; 4.5% of 410,000 active; AID 1259415, 2018; in the data active means activity change below about -60%; inconclusive means no clear call, values can overlap the other calls; inactive means above about -39%
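Human foreskin fibroblasts infected with luciferase-reporter HCMV at MOI 1 PFU/cell, compounds at two doses. Luciferase measured 72 h post infection; normalized to buffer-only basal and Salinomycin (10uM) controls.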
Giardia FBPA inh = qHTS Assay for Inhibitors of Fructose-1,6-bisphosphate Aldolase from Giardia Lamblia. A8B2U2. purified Giardia FBPA. Potency, µM (series often up to 59.6 µM), for the others: at the top dose activity, negative = inhibition, actives largely listed as inhibitors. 0.71% of 290,000 active. AID 2451, 2010; further: potency means the concentration at half of the fitted maximal effect; nearly all actives have a fitted effect of over 55% in size
Target sequence (A8B2U2 whole entry, looked up): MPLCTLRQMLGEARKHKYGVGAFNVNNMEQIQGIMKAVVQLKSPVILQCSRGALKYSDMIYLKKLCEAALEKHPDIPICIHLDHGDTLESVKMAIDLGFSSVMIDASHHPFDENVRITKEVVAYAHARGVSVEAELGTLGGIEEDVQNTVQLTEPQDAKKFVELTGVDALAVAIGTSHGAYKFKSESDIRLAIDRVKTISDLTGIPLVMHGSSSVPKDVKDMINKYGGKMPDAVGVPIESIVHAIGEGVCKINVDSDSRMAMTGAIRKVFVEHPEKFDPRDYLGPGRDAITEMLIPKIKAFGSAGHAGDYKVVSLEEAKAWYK
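40 nM FBPA preincubated 10 min at RT with compound (up to 57.5 uM final), then substrate plus GAPDH/TPI/NAD/arsenate coupling and diaphorase/resazurin added. Fluorescence read after 20 min at RT, 525/598 nm.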
FMDV antiviral = High Throughput Screening for Foot and Mouth Disease Virus Antivirals; FMDV antiviral cell-based qHTS; Potency, µM (titrated, usually from 57.9 µM), for the others: at the highest dose activity change, negative = inhibition, usual class: inhibitors; 1.2% of 410,000 active; calls by dose curve; tested in HEK293T cells; further: read-out not given here; potency means the concentration at half of the fitted maximal effect; nearly all actives have a fitted effect of over 45% in size
RE007 growth inh = qHTS Assay for Inhibitors of the HIV-1 protein Vpr. S. pombe RE007 Vpr strain, BacTiter-Glo ATP luminescence, 24 h. Potency, µM (highest dose often 92.2 µM), for the others: at the top dose activity change, negative = less growth, most hits filed as inhibitors. 0.21% of 360,000 active. AID 651644, 2012; active means well fitted falling curve with a large enough effect; inconclusive means small, poorly fitted or top-dose-only effect; inactive means no such curve, though single readings can be large or run the other way; further: potency means the concentration at half of the fitted maximal effect; nearly all actives have a fitted effect of over 50% in size
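Fission yeast RE007 carrying one integrated HIV-1 vpr copy, seeded at OD 0.01 in PMG+AL medium with 23 nL pinned compound. Grown 24 h at 30 degrees; viability read by BacTiter-Glo luminescence after 5 min.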
Sm TGR block = qHTS Assay for the Inhibitors of Schistosoma Mansoni Peroxiredoxins; AID 485364, 2010; purified TGR, DTNB reduction, TNB absorbance 405 nm; 3% of 360,000 active; Potency, µM (top dose mostly 114 µM), without a hit: top-dose activity change, negative = inhibition, hits mostly inhibitors; further: potency means the concentration at half of the fitted maximal effect; nearly all actives have a fitted effect of over 60% in size
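Kinetic colorimetric format: TGR-catalysed, NADPH-driven DTNB reduction monitored via TNB absorbance. Enzyme dispensed at 20 nM; compound exposure 15 min at room temperature before reaction start.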
TbPYK inhibitor = qHTS of Trypanosoma Brucei Inhibitors | TbPYK enzyme, Kinase-Glo Plus ATP luminescence, 45 min | Potency, µM (doses to about 76.8 µM), inactives show at the highest dose activity, negative = inhibition, usual class: inhibitors | 0.12% of 410,000 active | AID 624173, 2012; further: potency means the concentration at half of the fitted maximal effect; nearly all actives have a fitted effect of over 50% in size
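Luminescent Kinase-Glo Plus end-point after 45 min room-temperature reaction of T. brucei pyruvate kinase started with 130 uM ADP (final). Buffer TEA 50 mM pH 7.2 with KCl, MgCl2, BSA, Tween-20; titration-based qHTS with fitted concentration-effect curves.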
An asterisk follows results filed as active; ? = inconclusive; / = no result given; ! = not active in a repeat; [ ] = another dose, or the depositor's remark. Compounds with a hit are over-represented: about 7.7% of the library has one in this group of screens. Unless noted, the call rests on the fitted dose curve; in most records, active means well fitted curve in the direction sought with a large enough effect; inconclusive means small, poorly fitted or top-dose-only effect, or another doubt; inactive means no such curve, though single readings can be large; an effect the other way counts as inactive or inconclusive. On the % scale 0 is the no-effect control and ±100 the full control effect.

SMILES	HCMV antiviral	Giardia FBPA inh	FMDV antiviral	RE007 growth inh	Sm TGR block	TbPYK inhibitor
Cc1c(C(=O)N2CCC(C)CC2)oc2ccc3c(c12)C(O)CC1(CCCCC1)O3 (stereo not given)	-70*	/	5%	2%	0%	1%
COc1ccc(NC(=O)c2cccc(Oc3ccc([N+](=O)[O-])cc3Cl)c2)cc1	-87*	-7%	-6%	-11%	0%	1%
COc1ccc(OC)c(NC(=O)c2nc(S(=O)(=O)Cc3ccccc3)ncc2Cl)c1	-99*	/	7.1µM*	-2%	3.2µM*	-11%
CCCCN(CC)CCCNC(=O)c1cc2c(=O)[nH]c3ccccc3c2n1C	0	/	-12%	/	?	1%
COc1ccc(-c2csc(NC(=O)Cc3cc(OC)c(OC)c(OC)c3)n2)cc1OC	?	-5%	14µM*	1%	1%	-3%
COc1ccc(-c2noc(-c3nnn(-c4cc(C)ccc4C)c3N)n2)cc1	-24	/	19%	/	-3%	4%
O=C(CSc1ncnc2c1oc1ccccc12)N1CCN(c2ccccc2)CC1	37	/	0%	7%[3.69 µM]	/	/
CC1(C)CC(=O)C(C=Nc2ccccc2)=C(O)C1	16	9%	38%	20µM*	-9%	-10%
Cc1ccc(NC(=O)c2cc(C(=O)c3cc(Cl)ccc3O)cn(-c3ccc(C)cc3)c2=O)cc1	-70*	-5%	0%	/	-1%	-11%
Cc1cccc(N2CCN(S(=O)(=O)c3ccc4c(c3)NC(=O)C(C)S4)CC2)c1C (stereo not given)	-79*	?	-22%	4%	-6%	-11%
Cc1cc(C)c(NC(=O)Cn2nnc(-c3nc(-c4ccccc4)no3)c2N)c(C)c1	17	/	27%	/	-1%	-2%
Fc1ccc(NC(=S)Nc2ccccc2OC(F)F)cc1Cl	?	-14%	0%	-3%	-32%	0%
Cc1cc(-c2nnc3n2N=C(c2ccc(-c4ccccc4)cc2)CS3)n[nH]1	77	0%	?	27%	1%	-8%
Cc1cc(O)c(-c2ccnc3cc(-c4ccccc4)nn23)cc1Cl	-9	/	-15%	/	-8%	0%
Cn1nc(-c2ccc(OCC(=O)Nc3cccc(C(F)(F)F)c3)cc2)c2ccccc2c1=O	-22	/	?	/	-2%	4%
CS(=O)(=O)N(CC(=O)Nc1cccc([N+](=O)[O-])c1)c1ccccc1	-5	1%	10%	15%	/	0%
Fc1cccc(Cl)c1Cn1c(-c2cccs2)nc2ccccc21	-63*	/	0%	/	1%	-4%
CCN1C(=O)c2ccccc2C1Nc1cccc(OCCN2CCCCC2)c1 (stereo not given)	/	/	/	/	/	0%
COCCCn1c(=N)c(C(=O)NCC2CCCO2)cc2c(=O)n3cccc(C)c3nc21 (stereo not given)	-27	1%	-25%	/	-9%	7%
CO[C@@H]1COC(=O)C/C=C\[C@@H](C)[C@H](OC)COC(=O)[C@H](COCc2ccccc2)NC(=O)C/C=C\[C@H]1C	/	0%[12.9 µM]	/	/	/	/
COc1ccc(-n2nnnc2C2CCN(S(=O)(=O)c3cc(Cl)ccc3OC)CC2)cc1	-78*	/	?	/	5%	-2%
C=C1C[C@@]2(C)CCCC3=CC(=O)C=C[C@@]32Oc2ccccc21	-14	/	/	/	/	/
CN(C)C(=O)c1ccc(-c2nc(NCc3ccccc3)c3ccccc3n2)cc1	/	-14%	24%	/	/	/
CC(C)N(C(=O)[C@H]1C[C@H](CC(=O)NCC23CC4CC(CC(C4)C2)C3)C(=O)N2CCc3c([nH]c4cc(-c5ccco5)ccc34)[C@]12C)C(C)C	-21	/	-26%	-2%	/	-2%
O=C(Nc1ccc(N2CCCCC2)cc1)c1ccc([N+](=O)[O-])o1	-96*	2%	-6%	?	-27%	-12%
SMILES	HCMV antiviral	Giardia FBPA inh	FMDV antiviral	RE007 growth inh	Sm TGR block	TbPYK inhibitor
Cc1cc(O)ccc1N/C=C1\CCCC1=O	-14	8.9µM*	15%	1%	?	-12%
COC(=O)c1ccccc1N(C)S(=O)(=O)c1cc2c3c(c1)CC(=O)N3CCC2	-9	/	-11%	/	10%	-5%
CCCCCCCCSc1nnc(/N=C/N(C)C)s1	6	6%	-8%	14%	-4%	2%
CCC(=O)N1CCC1(C)C(=O)Nc1ccc2c(c1)OCO2 (stereo not given)	1	/	0%	9%[18.4 µM]	/	-2%
CCN(c1ccccc1)S(=O)(=O)c1ccc(Cl)c(NC(=O)Nc2ccc(Cl)cc2C#N)c1	?	-7%	0%	2%	5%	-1%
Cc1c(C)c2c(cc(C)c3c(-c4ccccc4)coc32)oc1=O	0	/	1%	/	9%	2%
Cc1cccc(OCc2n[nH]c(=S)n2-c2ccccc2)c1	-32	4%	0%	1%	/	?
CN(C)c1ncc2ncc(=O)n(Cc3cccs3)c2n1	/	1%	-23%	/	/	-7%
Cc1ccc(N=Nc2ccc(O)c3ncccc23)cc1C	-98*	-1%	41%	4%	?	-2%
Cc1ccc(-c2cc(C(=O)NCCCn3ccnc3)c3cc(Br)ccc3n2)o1	/	-2%	-23%	-8%	1.6µM*	?
CCN1CCCC1CNC(=O)c1cnn(-c2nccc(-c3ccc(C)o3)n2)c1C1CC1 (stereo not given)	/	/	-8%	/	/	/
COc1c2occc2c(OC(C)=O)c2c(=O)cc(C)oc12	-67*	-3%	-22%	9%	-1%	-5%
COc1ccc(C(=O)Oc2ccc(F)cc2C(=O)/C=C/c2ccc(OC)c(OC)c2)cc1	?	-6%	40µM*	6%	-1%	-26%
CC(C)N(Cc1cn(C)nc1-c1cccc(Cl)c1)CC1CCC(=O)N1 (stereo not given)	-13	2%	-7%	17%	31%	4%
N#CC1=C2SCN(Cc3ccccc3)CN2C(=O)CC1c1ccc2c(c1)OCO2 (stereo not given)	16	0.89µM*	-3%	11%	3.5µM*	?
COc1ccc(OC)c(CNC(=O)c2cc3cc4ccc(OC)cc4nc3o2)c1	10	/	-17%	/	5%	0%
CC(=O)c1ccc(Cc2ccc(C(C)=O)cc2)cc1	-88*	9%	-9%	5%	1%	-1%
CN(C)c1ccc(/C=N/NC(=O)C(O)(c2ccccc2)c2ccccc2)o1	-11	-29%	-9%	3%	10µM*	?
O=C(CSc1nc(-c2ccccc2)c(-c2ccccc2)[nH]1)N1CCN(S(=O)(=O)c2ccccc2)CC1	-88*	0%	?	-7%	-20%	-2%
